Among the data in PubChem BioAssay (EPA / NIEHS) are outcome and AC50 values, retold here.

Active and inactive are the calls of the source. How the source made its calls: active means hit-call score of the fitted dose curve at least 0.9, where 1 is the maximum; inactive means score below 0.9.

Read-out in the experiment: Monocyte Chemoattractant Protein-1 (MCP1), CCL2 (gene 6347)
As to the kind of experiment: BSK_SAg_MCP1: BioMAP Diversity Plus: SAg Assay for Monocyte Chemoattractant Protein-1 (MCP1) Biomarker Activity (AID 2283090). The settings on record: primary human HUVEC with PBMC; actives raise or lower the signal. Here is the method: BSK_SAg is a cell-based, multiplexed-readout assay that uses umbilical vein endothelium and peripheral blood mononuclear cells, a human vascular primary cell co-culture, with measurements taken at 24 hours after chemical dosing in a 96-well plate.BSK_SAg_MCP1 is an assay component measured in the BSK_SAg assay. It measures MCP-1 antibody related to regulation of gene expression using ELISA technology.Data from the assay component BSK_SAg_MCP1 was analyzed into 1 assay endpoint. This assay endpoint, BSK_SAg_MCP1, was analyzed with bidirectional fitting relative to DMSO as the negative control and baseline of activity. Using a type of binding reporter, gain or loss-of-signal activity can be used to understand changes in the signaling as they relate to the gene CCL2. Furthermore, this assay endpoint can be referred to as a primary readout, because this assay has produced multiple assay endpoints where this one serves a signaling function. To generalize the intended target to other relatable targets, this assay endpoint is annotated to the cytokine intended target family, where the subfamily is chemotactic factor.
The levels of cell surface (or secreted, indicated by the prefix "s") biomarker endpoints were measured by ELISA. Overt cytotoxicity to cells in confluent adherent cultures (all systems other than the BT system) was assessed by measuring total protein levels using sulforhodamine B (SRB) staining in parallel cultures at the time of biomarker measurements, indicated as SRB endpoints. For proliferation assays for adherent cell types, individual cell types are cultured at sub-confluence and relative cell numbers quantified by SRB staining at time points optimized for each system (48 h: 3C and CASM3C systems; 72 h: BT and HDF3CGF systems; 96 h: SAg system). SRB was performed by staining cells with 0.1% SRB after fixation with 10% TCA and reading wells at 560 nm.Viability and proliferation of PBMC (T cells) was quantified by Alamar Blue reduction for the SAg and BT systems. For PBMC viability (referred to as PBMC Cytotoxicity within the assay endpoint names), cells were plated (75,000/well in a 96-well plate) and then chemical samples added for 1 h before addition of activators, SEB and TSST-1 (20 ng/mL final concentration each). Cells were incubated for 90 h. Then, Alamar Blue (20 uL/well) (Invitrogen, Cat DAL1100) was added for 6 h, and the plates were read with a fluorescence microplate reader at 546/580 nm (excitation/emission). For PBMC proliferation, cells were plated and activated as above but incubated for only 16 h prior to addition of Alamar Blue. Plates were read after 6 h.
Turning to `Nc1cc([N+](=O)[O-])ccc1Cl`, the result was inactive. With `C=CCOC(=O)CCC1CCCCC1`, the result was inactive. With `C=C(C)C(=O)O[C@H]1C[C@@H]2CC[C@@]1(C)C2(C)C`, the AC50 was 34.1 µM (active).

Turning to `O=[N+]([O-])c1cc(C(F)(F)F)ccc1Cl`, the outcome was inactive. As to `COc1cc(C=O)ccc1OC(=O)C(C)C`, the result was inactive. As to `Cc1ccc2n[nH]nc2c1`, the result was inactive. Same read-out and setting: the result for `CCC(=O)OCc1ccccc1` reads “inactive”; that for `C#C[C@]1(O)CC[C@H]2[C@@H]3CCC4=Cc5oncc5C[C@]4(C)[C@H]3CC[C@@]21C`, “inactive”; that for `Cc1cc(C2(c3cc(C)c(O)cc3C)OS(=O)(=O)c3ccccc32)c(C)cc1O`, “inactive”. `O=C1OC2(c3cc(Br)c(O)c(Br)c3Oc3c2cc(Br)c(O)c3Br)c2c(Cl)c(Cl)c(Cl)c(Cl)c21`: the AC50 was 5.24 µM (active). As to `BrC1CCC(Br)C(Br)CCC(Br)C(Br)CCC1Br` (stereo not given), the outcome was inactive. Same read-out and setting: to `CCCCC(CC)COCCC#N` (stereo not given) belongs “inactive”.

`CC(=O)OCCC(C)CC(C)(C)C` (stereo not given): the result was inactive. On to `O=C(O)c1cn(C2CC2)c2cc(N3CCNCC3)c(F)cc2c1=O`, for which the result was inactive. For the compound `O=C(O)c1cn(-c2ccc(F)cc2)c2cc(N3CCNCC3)c(F)cc2c1=O`, the outcome was inactive. `CC(=O)/C=C/C1=C(C)CCCC1(C)C`: the result was inactive. Consider `CC(=O)[C@H]1CC[C@H]2[C@@H]3CC=C4C[C@@H](O)CC[C@]4(C)[C@H]3CC[C@]12C`, for which the outcome was inactive. For `CCc1c(C)cc(N)c(CC)c1N`, the result was inactive. The same measure, in the same setting: to `OC[C@H]1O[C@H](O[C@]2(CCl)O[C@H](CCl)[C@@H](O)[C@@H]2O)[C@H](O)[C@@H](O)[C@H]1Cl` belongs “inactive”; to `O=C=NC1CCC(CC2CCC(N=C=O)CC2)CC1` (stereo not given), “inactive”; to `CCCCCCCCCC=O`, “inactive”. With `C[C@H]1C[C@@H]2[C@H]([C@@H](O)C[C@@]3(C)[C@H]2CC[C@]3(O)C(=O)CO)[C@@]2(C)C=CC(=O)C=C12`, the outcome was inactive.

In the case of `CN(CCOc1ccc(CC2SC(=O)NC2=O)cc1)c1ccccn1` (stereo not given), the concentration at half-maximal activity (AC50) was 20 µM (active). `CC(=O)O[C@]1(C(C)=O)CC[C@H]2[C@@H]3C[C@H](C)C4=CC(=O)CC[C@]4(C)[C@H]3CC[C@@]21C`: the result was inactive. In the case of `c1ccc2sc(SN(C3CCCCC3)C3CCCCC3)nc2c1`, the outcome was inactive. Regarding `Nc1cc([N+](=O)[O-])ccc1O`, the result was inactive. For `COC(=O)c1ccc(C)cc1`, the outcome was inactive.

Regarding `CC(C)(COC(=O)c1ccccc1)COC(=O)c1ccccc1`, the outcome was inactive. Turning to `CC1CCC(C(C)CS)CC1S` (stereo not given), the AC50 is 32.6 µM (active). `CCCCCCCCC=O`: the outcome was inactive. Same read-out and setting: to `CCCCCCCCCCCCCCCCCC(=O)OCC(CC)CCCC` (stereo not given) belongs “inactive”; to `N#Cc1ccc(CC(=NNC(=O)Nc2ccc(OC(F)(F)F)cc2)c2cccc(C(F)(F)F)c2)cc1`, “inactive”. With `O=C(O)C[C@H](O)C[C@H](O)/C=C/c1c(C2CC2)nc2ccccc2c1-c1ccc(F)cc1`, the result was inactive. Turning to `CC[Si](OC(C)=O)(OC(C)=O)OC(C)=O`, the outcome was inactive. As for `Cc1ccc(Nc2ccc(O)c3c2C(=O)c2ccccc2C3=O)cc1`, the result was inactive. Take `CNC[C@H](O)c1cccc(O)c1`: the result was inactive. For `Cc1ccc(O)c(C(C)(C)C)c1`, the half-maximal activity concentration (AC50) is 36.6 µM (active). `OC1OC[C@@H](O)[C@H](O)[C@H]1O` (stereo not given in full): the outcome was inactive.

As to `O=C1CCCCCCCCCCCCCCO1`, the outcome was inactive.

Turning to `NCCNCCN`, the outcome was inactive.
